In ChEMBL document CHEMBL2218924, “A broad activity screen in support of a chemogenomic map for kinase signalling research and drug discovery” (Biochem J, 2013):

Tests used:
[1] = target: Tyrosine-protein kinase Lck (Homo sapiens) (UniProt P06239); details: at 10 µM
[2] = target: Tyrosine-protein kinase Lck (Homo sapiens) (UniProt P06239); details: at 1 µM
[3] = target: Tyrosine-protein kinase Lck (Homo sapiens) (UniProt P06239); details: at 10 µM; remark: listed apart in the source
[4] = target: Tyrosine-protein kinase Lyn (Homo sapiens) (UniProt P07948); details: at 1 µM
[5] = target: Tyrosine-protein kinase Lyn (Homo sapiens) (UniProt P07948); details: at 10 µM
[6] = target: Mitogen-activated protein kinase 3 (Homo sapiens) (UniProt P27361); details: at 1 µM
[7] = target: Mitogen-activated protein kinase 3 (Homo sapiens) (UniProt P27361); details: at 10 µM
[8] = target: Mitogen-activated protein kinase 1 (Homo sapiens) (UniProt P28482); details: at 1 µM
[9] = target: Mitogen-activated protein kinase 1 (Homo sapiens) (UniProt P28482); details: at 10 µM
[10] = target: MAP kinase-activated protein kinase 2 (Homo sapiens) (UniProt P49137); details: at 1 µM
[11] = target: MAP kinase-activated protein kinase 2 (Homo sapiens) (UniProt P49137); details: at 10 µM
[12] = target: MAP kinase-activated protein kinase 3 (Homo sapiens) (UniProt Q16644); details: at 10 µM
[13] = target: Serine/threonine-protein kinase MARK1 (Homo sapiens) (UniProt Q9P0L2); details: at 1 µM
[14] = target: Serine/threonine-protein kinase MARK1 (Homo sapiens) (UniProt Q9P0L2); details: at 10 µM
[15] = target: Dual specificity mitogen-activated protein kinase kinase 1 (Homo sapiens) (UniProt Q02750); details: at 1 µM
[16] = target: Dual specificity mitogen-activated protein kinase kinase 1 (Homo sapiens) (UniProt Q02750); details: at 10 µM
[17] = target: Maternal embryonic leucine zipper kinase (Homo sapiens) (UniProt Q14680); details: at 1 µM
[18] = target: Maternal embryonic leucine zipper kinase (Homo sapiens) (UniProt Q14680); details: at 10 µM
[19] = target: Misshapen-like kinase 1 (Homo sapiens) (UniProt Q8N4C8); details: at 1 µM
[20] = target: Misshapen-like kinase 1 (Homo sapiens) (UniProt Q8N4C8); details: at 10 µM

Chain of Maternal embryonic leucine zipper kinase (Homo sapiens) (Q14680 whole entry, looked up): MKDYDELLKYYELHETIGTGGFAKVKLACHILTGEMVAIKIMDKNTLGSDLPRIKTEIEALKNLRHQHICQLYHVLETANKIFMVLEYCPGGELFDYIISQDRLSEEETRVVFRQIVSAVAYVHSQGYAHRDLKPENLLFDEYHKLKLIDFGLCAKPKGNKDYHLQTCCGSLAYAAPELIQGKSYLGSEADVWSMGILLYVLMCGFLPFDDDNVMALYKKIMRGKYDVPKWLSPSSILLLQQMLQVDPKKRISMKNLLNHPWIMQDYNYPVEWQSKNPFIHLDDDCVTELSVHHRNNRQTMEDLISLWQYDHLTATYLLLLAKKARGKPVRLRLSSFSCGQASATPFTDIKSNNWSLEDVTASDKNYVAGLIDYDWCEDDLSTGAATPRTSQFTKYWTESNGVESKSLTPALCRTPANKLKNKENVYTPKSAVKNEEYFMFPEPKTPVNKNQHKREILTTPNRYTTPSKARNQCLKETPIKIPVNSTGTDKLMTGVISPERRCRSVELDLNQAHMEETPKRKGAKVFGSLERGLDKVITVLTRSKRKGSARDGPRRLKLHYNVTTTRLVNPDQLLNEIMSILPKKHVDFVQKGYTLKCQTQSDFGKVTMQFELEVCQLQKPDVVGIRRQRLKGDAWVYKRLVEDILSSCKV
Chain of Misshapen-like kinase 1 (Homo sapiens) (Q8N4C8 whole entry, looked up): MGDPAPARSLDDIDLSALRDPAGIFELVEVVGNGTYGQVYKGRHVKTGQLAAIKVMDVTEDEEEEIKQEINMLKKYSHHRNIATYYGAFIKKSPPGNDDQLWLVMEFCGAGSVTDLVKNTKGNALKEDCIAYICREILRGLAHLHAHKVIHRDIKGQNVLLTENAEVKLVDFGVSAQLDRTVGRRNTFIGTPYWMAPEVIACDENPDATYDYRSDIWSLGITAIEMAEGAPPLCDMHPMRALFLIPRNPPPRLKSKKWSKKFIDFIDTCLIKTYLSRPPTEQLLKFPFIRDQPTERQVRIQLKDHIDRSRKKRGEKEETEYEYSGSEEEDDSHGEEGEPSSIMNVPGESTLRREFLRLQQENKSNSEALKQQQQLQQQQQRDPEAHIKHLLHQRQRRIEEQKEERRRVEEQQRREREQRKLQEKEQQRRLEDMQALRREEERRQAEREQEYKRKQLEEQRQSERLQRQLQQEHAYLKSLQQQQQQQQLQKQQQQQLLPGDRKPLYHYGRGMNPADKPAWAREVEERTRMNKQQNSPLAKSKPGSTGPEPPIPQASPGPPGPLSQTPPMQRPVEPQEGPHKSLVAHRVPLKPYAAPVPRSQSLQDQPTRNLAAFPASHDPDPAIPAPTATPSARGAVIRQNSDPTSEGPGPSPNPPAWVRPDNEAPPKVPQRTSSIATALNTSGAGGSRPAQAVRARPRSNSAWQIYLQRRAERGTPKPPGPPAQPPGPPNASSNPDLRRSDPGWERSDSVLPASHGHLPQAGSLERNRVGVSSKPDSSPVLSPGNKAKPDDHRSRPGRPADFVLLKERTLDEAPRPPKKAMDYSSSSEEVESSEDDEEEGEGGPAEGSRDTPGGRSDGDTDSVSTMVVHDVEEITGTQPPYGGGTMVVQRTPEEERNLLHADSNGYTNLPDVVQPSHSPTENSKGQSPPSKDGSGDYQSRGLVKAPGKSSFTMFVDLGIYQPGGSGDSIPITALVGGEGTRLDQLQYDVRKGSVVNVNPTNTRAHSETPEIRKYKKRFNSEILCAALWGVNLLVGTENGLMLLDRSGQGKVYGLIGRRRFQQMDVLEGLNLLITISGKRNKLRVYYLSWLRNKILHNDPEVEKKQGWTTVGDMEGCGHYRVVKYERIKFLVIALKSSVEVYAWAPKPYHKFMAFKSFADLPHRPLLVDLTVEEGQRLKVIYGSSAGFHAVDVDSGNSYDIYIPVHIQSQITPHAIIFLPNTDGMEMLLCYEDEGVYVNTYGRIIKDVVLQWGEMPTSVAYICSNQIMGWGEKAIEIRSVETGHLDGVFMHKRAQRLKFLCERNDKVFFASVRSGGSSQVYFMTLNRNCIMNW
Chain of Serine/threonine-protein kinase MARK1 (Homo sapiens) (Q9P0L2 whole entry, looked up): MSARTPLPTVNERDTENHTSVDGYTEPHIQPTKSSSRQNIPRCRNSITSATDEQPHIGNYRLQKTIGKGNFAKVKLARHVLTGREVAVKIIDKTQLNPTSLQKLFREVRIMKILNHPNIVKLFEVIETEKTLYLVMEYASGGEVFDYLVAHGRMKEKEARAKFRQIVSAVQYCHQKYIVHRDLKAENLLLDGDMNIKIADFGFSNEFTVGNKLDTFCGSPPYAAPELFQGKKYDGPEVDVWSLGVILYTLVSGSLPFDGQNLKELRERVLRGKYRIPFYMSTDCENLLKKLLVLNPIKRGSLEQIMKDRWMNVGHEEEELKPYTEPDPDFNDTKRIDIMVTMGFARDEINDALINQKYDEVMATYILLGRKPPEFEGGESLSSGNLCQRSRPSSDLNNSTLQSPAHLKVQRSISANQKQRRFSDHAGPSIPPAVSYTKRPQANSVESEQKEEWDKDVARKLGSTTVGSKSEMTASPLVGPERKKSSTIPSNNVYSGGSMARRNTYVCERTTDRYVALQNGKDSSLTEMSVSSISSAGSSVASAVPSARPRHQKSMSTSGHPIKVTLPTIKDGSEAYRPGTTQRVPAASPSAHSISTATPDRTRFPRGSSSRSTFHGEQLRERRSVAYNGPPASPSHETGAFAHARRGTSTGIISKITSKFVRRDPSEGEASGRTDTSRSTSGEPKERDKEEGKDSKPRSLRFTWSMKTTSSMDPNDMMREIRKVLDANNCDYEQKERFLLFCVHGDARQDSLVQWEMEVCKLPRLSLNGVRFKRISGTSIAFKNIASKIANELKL
Chain of Dual specificity mitogen-activated protein kinase kinase 1 (Homo sapiens) (Q02750 whole entry): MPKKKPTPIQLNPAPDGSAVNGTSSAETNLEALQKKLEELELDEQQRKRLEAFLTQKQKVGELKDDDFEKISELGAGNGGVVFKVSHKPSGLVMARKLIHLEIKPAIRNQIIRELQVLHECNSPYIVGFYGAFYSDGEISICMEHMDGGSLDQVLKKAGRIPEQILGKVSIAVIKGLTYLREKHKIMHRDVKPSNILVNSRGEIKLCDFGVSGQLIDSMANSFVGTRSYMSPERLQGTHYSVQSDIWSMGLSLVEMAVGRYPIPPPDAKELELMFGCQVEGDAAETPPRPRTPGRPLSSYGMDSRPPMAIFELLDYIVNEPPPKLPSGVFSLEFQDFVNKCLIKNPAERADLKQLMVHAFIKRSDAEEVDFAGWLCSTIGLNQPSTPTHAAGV
Chain of Tyrosine-protein kinase Lck (Homo sapiens) (P06239 2-509 limits assumed): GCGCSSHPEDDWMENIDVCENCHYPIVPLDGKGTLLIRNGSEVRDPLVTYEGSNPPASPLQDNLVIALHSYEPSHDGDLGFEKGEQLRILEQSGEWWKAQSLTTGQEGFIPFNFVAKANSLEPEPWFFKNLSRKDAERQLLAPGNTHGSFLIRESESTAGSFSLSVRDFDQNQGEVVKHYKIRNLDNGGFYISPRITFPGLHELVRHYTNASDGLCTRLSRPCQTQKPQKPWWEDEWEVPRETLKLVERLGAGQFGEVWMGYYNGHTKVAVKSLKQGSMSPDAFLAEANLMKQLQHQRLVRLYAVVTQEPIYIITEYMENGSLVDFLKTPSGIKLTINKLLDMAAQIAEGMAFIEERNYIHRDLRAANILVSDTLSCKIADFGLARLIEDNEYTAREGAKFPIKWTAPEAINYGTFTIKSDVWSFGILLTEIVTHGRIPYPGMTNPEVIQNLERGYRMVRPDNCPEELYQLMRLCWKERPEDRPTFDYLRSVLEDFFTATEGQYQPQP
Chain of Mitogen-activated protein kinase 1 (Homo sapiens) (P28482 whole entry): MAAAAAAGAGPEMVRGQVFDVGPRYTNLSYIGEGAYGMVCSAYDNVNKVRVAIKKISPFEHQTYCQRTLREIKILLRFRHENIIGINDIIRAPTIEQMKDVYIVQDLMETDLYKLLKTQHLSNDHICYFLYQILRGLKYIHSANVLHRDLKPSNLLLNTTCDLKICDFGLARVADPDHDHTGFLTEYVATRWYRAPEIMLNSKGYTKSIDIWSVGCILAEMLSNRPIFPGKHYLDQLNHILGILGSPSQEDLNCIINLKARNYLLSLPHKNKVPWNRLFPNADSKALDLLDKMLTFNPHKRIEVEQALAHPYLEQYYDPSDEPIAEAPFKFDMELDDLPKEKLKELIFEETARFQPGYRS
Chain of Tyrosine-protein kinase Lyn (Homo sapiens) (P07948 2-512 limits assumed): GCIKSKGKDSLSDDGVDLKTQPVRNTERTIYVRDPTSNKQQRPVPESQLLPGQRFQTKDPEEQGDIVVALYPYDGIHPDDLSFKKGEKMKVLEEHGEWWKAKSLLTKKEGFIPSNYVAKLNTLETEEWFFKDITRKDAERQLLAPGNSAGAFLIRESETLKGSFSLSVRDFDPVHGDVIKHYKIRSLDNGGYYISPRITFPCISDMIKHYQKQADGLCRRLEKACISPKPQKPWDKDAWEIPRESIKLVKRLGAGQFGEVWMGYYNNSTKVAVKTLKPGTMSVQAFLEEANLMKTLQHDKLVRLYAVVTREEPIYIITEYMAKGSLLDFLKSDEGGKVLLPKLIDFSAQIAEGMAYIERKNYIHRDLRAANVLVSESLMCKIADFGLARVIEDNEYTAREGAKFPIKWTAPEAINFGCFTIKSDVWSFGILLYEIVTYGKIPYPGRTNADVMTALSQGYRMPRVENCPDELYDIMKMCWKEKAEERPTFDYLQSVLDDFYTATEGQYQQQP
Chain of Mitogen-activated protein kinase 3 (Homo sapiens) (P27361 whole entry): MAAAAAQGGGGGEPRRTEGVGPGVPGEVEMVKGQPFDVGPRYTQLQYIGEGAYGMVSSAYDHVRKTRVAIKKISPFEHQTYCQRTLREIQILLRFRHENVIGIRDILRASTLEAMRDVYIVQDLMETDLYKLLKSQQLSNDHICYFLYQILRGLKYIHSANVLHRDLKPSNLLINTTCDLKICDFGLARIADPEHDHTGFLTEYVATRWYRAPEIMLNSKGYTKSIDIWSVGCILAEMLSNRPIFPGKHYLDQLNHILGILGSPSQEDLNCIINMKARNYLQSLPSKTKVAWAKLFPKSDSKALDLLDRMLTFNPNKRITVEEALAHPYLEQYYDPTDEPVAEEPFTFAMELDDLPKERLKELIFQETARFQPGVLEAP

SMILES	residual activity [1] [%]	residual activity [2] [%]	residual activity [3] [%]	residual activity [4] [%]	residual activity [5] [%]	residual activity [6] [%]	residual activity [7] [%]	residual activity [8] [%]	residual activity [9] [%]	residual activity [10] [%]	residual activity [11] [%]	residual activity [12] [%]	residual activity [13] [%]	residual activity [14] [%]	residual activity [15] [%]	residual activity [16] [%]	residual activity [17] [%]	residual activity [18] [%]	residual activity [19] [%]	residual activity [20] [%]
CC(C)n1cnc2c(NCc3ccccc3)nc(NCCCO)nc21	70	87	86	53	38	87	92	100	90	72	90	80	81	81	103	110	86	77	108	100
O=C1c2ccccc2-[n+]2ccc3c([nH]c4ccccc43)c21	69	81	74	88	65	85	94	107	108	81	98	89	80	77	97	110	85	67	99	87
CC(C)n1cnc2/c(=N/c3cccc(Cl)c3)nc(NCCO)[nH]c21	37	86	40	20	2	92	77	117	78	91	92	116	50	26	81	91	56	16	98	69
Oc1c2ccccc2c2c3c(cccc13)N=N2	69	89	43	70	30	59	72	88	55	79	69	103	38	6	75	50	13	0	86	50
CN(C)c1ccc(/C=C2\C(=O)Nc3ccccc32)cc1	55	83	71	86	63	91	69	107	100	121	93	94	83	49	114	73	49	26	82	30
Ic1cccc(CSc2nnc(-c3ccncc3)o2)c1	66	82	87	63	47	82	82	111	83	77	67	82	4	5	69	77	24	13	98	95
Oc1ccc(Nc2nc(-c3ccc(Cl)cc3)cs2)cc1	103	98	79	84	56	96	81	114	107	108	71	116	104	93	106	112	114	100	104	83
Cn1cc(/C=C2\C(=O)Nc3ccc(S(N)(=O)=O)cc32)c2ccccc21	14	30	34	10	1	85	90	106	103	83	71	88	23	7	42	19	42	51	56	61
O=C(Nc1cccc(Nc2nccc(Nc3cccc(C(F)(F)F)c3)n2)c1)C1CC1	19	57	42	41	6	89	91	89	84	115	100	107	93	50	106	77	61	63	87	59
CCOc1cc2ncnc(Nc3cccc(Br)c3)c2cc1OCC	4	26	8	3	1	90	55	106	77	73	72	82	82	69	117	50	91	62	88	50
CC(=O)O/N=C1\C(=C2\C(=O)Nc3cc(Br)ccc32)Nc2ccccc21	13	63	26	12	4	98	102	105	93	87	93	90	77	39	98	113	69	52	103	86
Cc1ccc(S(=O)(=O)/C=C/C#N)cc1	94	87	97	92	94	97	114	113	110	93	74	85	90	89	105	95	96	100	111	104
Nc1n[nH]c2nnc(-c3c(-c4ccccc4)nn4ccccc34)cc12	58	94	68	66	33	21	3	68	13	102	94	93	83	78	89	38	91	97	89	39
Oc1n[nH]c2nnc(-c3c(-c4ccccc4)nn4ccccc34)cc12	82	90	71	71	68	92	93	101	105	82	90	86	75	76	104	109	53	36	105	92
CCN(CC)CCCCN1c2ccccc2Oc2ccc(Cl)cc21	120	101	64	102	67	112	114	116	104	115	133	146	106	106	117	115	96	105	107	95
Cc1nc2cc3nc(-c4cccs4)cnc3cc2n1C	54	89	48	91	32	114	95	100	103	104	114	100	107	100	120	91	89	67	112	98
Oc1ccc(-c2nc(-c3ccc(F)cc3)c(-c3ccncc3)[nH]2)cc1	45	80	26	66	11	123	93	113	98	87	105	102	95	97	90	104	92	46	91	49
COc1ccc(S(=O)(=O)N(CCO)c2ccccc2CN(C)C/C=C/c2ccc(Cl)cc2)cc1	51	105	43	97	65	82	70	111	103	78	73	84	83	77	97	79	90	63	98	97
N#C/C(=C(\N)Sc1ccc(N)cc1)c1ccccc1C(F)(F)F	103	110	74	65	67	95	114	104	90	70	69	88	72	54	104	101	67	62	106	91
CC#CC(=O)Nc1cc2c(Nc3ccc(F)c(Cl)c3)ncnc2cn1	71	97	84	78	51	100	88	101	103	89	92	96	87	83	111	103	76	99	96	91
COc1ccc(C(=O)Nc2sc3c(c2C(N)=O)CCCC3)cc1OC	103	88	84	69	46	97	86	111	109	70	88	79	81	81	120	101	78	78	95	92
O=[N+]([O-])c1ccc(-c2nc(-c3ccc(F)cc3)c(-c3ccncc3)[nH]2)cc1	86	92	82	75	23	85	72	113	109	92	102	104	91	90	109	127	97	87	74	63
O=C1NC(=O)/C(=C/c2ccc3c(c2)OC(F)(F)O3)S1	128	87	91	100	65	90	77	104	107	93	87	81	100	76	114	109	114	82	85	73
NC(=O)c1ccc2[nH]c(-c3ccc(Oc4ccc(Cl)cc4)cc3)nc2c1	72	105	102	91	88	99	99	102	99	103	126	127	85	70	91	111	91	83	91	66
Nc1nc(Nc2ccc(S(N)(=O)=O)cc2)nn1C(=S)Nc1c(F)cccc1F	16	8	18	6	1	29	3	49	3	44	9	41	-1	0	16	6	17	24	18	2
O=C1NC(=O)/C(=C\c2ccc3nccnc3c2)S1	84	81	61	99	89	82	77	98	96	87	85	91	86	71	108	84	64	31	89	61
CO[C@H]1[C@@H](OC)C[C@H](C)[C@@H](OC)C2=CC(=O)C=C(NC(=O)/C(C)=C/C=C/[C@H](OC)[C@@H](OC(N)=O)/C(C)=C/[C@@H]1C)C2=O	86	93	85	85	57	88	89	105	97	101	85	81	92	82	102	95	60	63	95	92
